Values without a mark were called inactive. Inconclusive results are not listed. Where a call stands in place of a potency, no number is given. Activity calls are given as the source filed them. Unless noted, the call rests on the fitted dose curve.
Assays:
[1] = Nuclear factor erythroid 2-related factor 2/antioxidant responsive element (Nrf2/ARE) small molecule agonists: qHTS cell viability counter screen in human keratinocytes (AID 1919968; active means well fitted curve in the direction sought with a large enough effect in the repeat runs; an effect the other way counts as inactive or inconclusive; further: nearly all actives have a fitted effect of over 55% in size; further: potency means the concentration at half of the fitted maximal effect)
How it was run: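 Measured as CellTiter-Fluor fluorescence, this readout tracks cytotoxicity in the same wells as the ARE-luciferase screen. HaCaT reporter cells (1,500/well) received compounds after a 5 h pre-incubation and were exposed for 23 h.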

[2] = Nuclear factor erythroid 2-related factor 2/antioxidant responsive element (Nrf2/ARE) small molecule agonists: luciferase reporter gene qHTS assay in human keratinocytes (AID 1919969); further: nearly all actives have a fitted effect of over 35% in size; further: potency means the concentration at half of the fitted maximal effect
[3] = target: Gonadotropin-releasing hormone receptor (Homo sapiens) (UniProt P30968); test: Human gonadotropin-releasing hormone receptor (GnRHR) small molecule agonists, calcium flux assay in GnRHR-HEK293 cells (AID 1920063); further: nearly all actives have a fitted effect of over 35% in size
Gonadotropin-releasing hormone receptor (Homo sapiens), sequence (P30968 whole entry, looked up): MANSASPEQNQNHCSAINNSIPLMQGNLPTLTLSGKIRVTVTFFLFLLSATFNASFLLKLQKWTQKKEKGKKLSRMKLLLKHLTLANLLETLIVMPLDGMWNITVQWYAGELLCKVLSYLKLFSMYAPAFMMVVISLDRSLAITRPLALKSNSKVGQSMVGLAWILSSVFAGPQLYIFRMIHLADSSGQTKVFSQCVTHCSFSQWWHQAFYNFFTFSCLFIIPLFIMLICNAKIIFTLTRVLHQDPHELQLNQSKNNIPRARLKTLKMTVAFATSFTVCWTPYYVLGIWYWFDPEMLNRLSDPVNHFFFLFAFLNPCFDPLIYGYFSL
How it was run: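 Fluorescence kinetics (480 nm excitation, 540 nm emission; 3 min, 1 s steps) report calcium mobilisation in human GnRHR-HEK293 cells in agonist mode. Dye incubation: 1 h, 37 C.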

[4] = target: KiSS-1 receptor (Homo sapiens) (UniProt Q969F8); test: Human kisspeptin (KISS1R) small molecule agonists, calcium flux assay in KISS1R-HEK293 cells (AID 1920064; active means well fitted curve in the direction sought with a large enough effect in the repeat runs; an effect the other way counts as inactive or inconclusive)
KiSS-1 receptor (Homo sapiens), sequence (Q969F8 whole entry, looked up): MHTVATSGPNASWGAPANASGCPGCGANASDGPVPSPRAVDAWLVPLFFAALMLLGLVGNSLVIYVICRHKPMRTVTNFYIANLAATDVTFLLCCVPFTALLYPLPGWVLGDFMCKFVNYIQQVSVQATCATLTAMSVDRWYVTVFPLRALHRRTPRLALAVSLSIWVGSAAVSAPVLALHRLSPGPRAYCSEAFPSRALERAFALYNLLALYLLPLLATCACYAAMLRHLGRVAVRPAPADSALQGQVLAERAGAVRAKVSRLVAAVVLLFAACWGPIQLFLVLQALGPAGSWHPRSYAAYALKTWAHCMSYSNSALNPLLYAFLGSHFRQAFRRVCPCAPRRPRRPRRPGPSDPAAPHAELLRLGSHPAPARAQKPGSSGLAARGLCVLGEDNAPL
How it was run: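 Measures KISS1R agonism through calcium-sensitive dye fluorescence in stably transfected HEK293 cells, read for 3 min after pin-tool compound delivery; 15-point titrations in triplicate.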

[5] = G protein-coupled receptor (GPCR) small molecule agonists, calcium flux assay: HEK293 wild type cell line counter screen (AID 1920065)
How it was run: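 Readout: fluorescence at 480 nm excitation/540 nm emission, sampled at 1 s intervals for 3 min. Cells had been cultured 18 h, then dye-loaded 1 h at 37 C before compound or ATP addition.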

[6] = p53 small molecule agonists, cell-based qHTS assay with rat liver microsomes (AID 1963578)
How it was run: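 Agonist mode in p53RE-bla reporter cells, with compounds co-incubated 16 h at 37 C alongside 0.5 mg/mL rat liver microsomes and 0.5 mg/mL NADPH (final), followed by a 2 h LiveBLAzer detection step.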

[7] = p53 small molecule agonists, cell-based qHTS assay with human liver microsomes: qHTS cell viability counter screen (AID 1963579); further: nearly all actives have a fitted effect of over 45% in size
How it was run: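 Metabolically activated exposure: compounds, human liver microsomes and NADPH (0.5 mg/mL final apiece) were added to p53RE-bla cells seeded 5 h earlier, left 16 h at 37 C, and then assessed for viability by CellTiter-Glo luminescence.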

[8] = p53 small molecule agonists, cell-based qHTS assay with rat liver microsomes: qHTS cell viability counter screen (AID 1963580); further: nearly all actives have a fitted effect of over 45% in size
How it was run: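 HCT-116 p53RE-bla, 4,000 cells/well, 5 h pre-incubation; cpd + rat liver microsomes 0.5 mg/mL + NADPH 0.5 mg/mL (final); 16 h, 37 C; CellTiter-Glo, 30 min RT; luminescence.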

[9] = p53 small molecule agonists, cell-based qHTS assay: qHTS cell viability counter screen (AID 1963581); further: nearly all actives have a fitted effect of over 45% in size
How it was run: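 In the same plates used for the p53 bla reporter, HCT-116 cells given compounds for 16 h at 37 C received CellTiter-Glo; luminescence was recorded 30 min later at room temperature.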

[10] = p53 small molecule agonists, cell-based qHTS assay (AID 1963582; active means well fitted activation curve with a large enough effect in the signal ratio in the repeat runs, not every such curve was filed as active; the % refers to the signal ratio; further: potency means the concentration at half of the fitted maximal effect)
How it was run: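 Compounds are pin-transferred in DMSO onto p53RE-bla cells and incubated 16 h at 37 C. The B/G FRET beta-lactamase substrate is then applied for 2 h at RT and fluorescence recorded.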

[11] = target: 5-hydroxytryptamine receptor 2A (Homo sapiens) (UniProt P28223); test: 5-hydroxytryptamine receptor 2A (HTR2A) small molecule antagonists, cell-based qHTS assay (AID 1963586); further: nearly all actives have a fitted effect of over 45% in size
5-hydroxytryptamine receptor 2A (Homo sapiens), sequence (P28223 whole entry, looked up): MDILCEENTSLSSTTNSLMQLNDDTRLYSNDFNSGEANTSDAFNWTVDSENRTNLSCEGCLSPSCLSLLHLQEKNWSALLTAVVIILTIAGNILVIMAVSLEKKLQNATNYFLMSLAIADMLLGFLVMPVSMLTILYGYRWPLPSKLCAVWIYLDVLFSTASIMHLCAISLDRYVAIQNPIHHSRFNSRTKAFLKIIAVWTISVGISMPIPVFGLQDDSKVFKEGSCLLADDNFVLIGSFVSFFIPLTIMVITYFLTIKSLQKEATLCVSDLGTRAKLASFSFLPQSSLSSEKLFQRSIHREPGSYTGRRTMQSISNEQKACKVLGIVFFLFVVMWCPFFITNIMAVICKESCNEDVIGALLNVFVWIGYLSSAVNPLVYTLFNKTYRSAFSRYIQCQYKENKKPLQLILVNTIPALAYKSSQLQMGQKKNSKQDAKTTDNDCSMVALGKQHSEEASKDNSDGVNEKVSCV
How it was run: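 Antagonist-mode intracellular calcium assay: DOI (4 nM) added after 5 min compound pre-incubation at room temperature to dye-loaded HTR2A-CHO cells. Fluorescence followed for 3 min, sampled every second.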

[12] = target: 5-hydroxytryptamine receptor 2A (Homo sapiens) (UniProt P28223); test: 5-hydroxytryptamine receptor 2A (HTR2A) small molecule agonists, cell-based qHTS assay (AID 1963587); further: nearly all actives have a fitted effect of over 30% in size; further: potency means the concentration at half of the fitted maximal effect
How it was run: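 Kinetic calcium-flux fluorescence (2 min, 1 sec intervals) after compound addition in agonist mode. HTR2A-CHO cells were cultured 18 h, then dye-loaded 1 h at 37 C.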

[13] = target: Muscarinic acetylcholine receptor M1 (Homo sapiens) (UniProt P11229); test: Cholinergic receptor muscarinic 1 (CHRM1) small molecule antagonists, cell-based qHTS assay (AID 1963588); further: nearly all actives have a fitted effect of over 40% in size; further: potency means the concentration at half of the fitted maximal effect
Muscarinic acetylcholine receptor M1 (Homo sapiens), sequence (P11229 whole entry, looked up): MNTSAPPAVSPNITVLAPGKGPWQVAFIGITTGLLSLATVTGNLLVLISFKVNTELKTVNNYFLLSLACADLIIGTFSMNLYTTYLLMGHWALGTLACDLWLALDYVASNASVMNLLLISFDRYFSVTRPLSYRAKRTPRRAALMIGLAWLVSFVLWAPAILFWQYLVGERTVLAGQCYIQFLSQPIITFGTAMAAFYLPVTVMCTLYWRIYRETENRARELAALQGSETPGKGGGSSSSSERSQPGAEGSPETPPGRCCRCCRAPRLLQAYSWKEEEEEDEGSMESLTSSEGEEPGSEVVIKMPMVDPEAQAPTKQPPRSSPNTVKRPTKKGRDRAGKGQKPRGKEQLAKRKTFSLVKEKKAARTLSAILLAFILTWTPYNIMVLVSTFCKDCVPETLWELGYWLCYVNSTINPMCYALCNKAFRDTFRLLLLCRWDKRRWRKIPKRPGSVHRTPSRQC
How it was run: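 CHRM1-CHO calcium-flux assay, antagonist mode. Cells were seeded 18 h, dye-loaded 1 h at 37 C and given compound for 5 min at RT, then acetylcholine was added at 50nM. FDSS fluorescence was read 3 min; 15 concentrations, three runs.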

[14] = target: Muscarinic acetylcholine receptor M1 (Homo sapiens) (UniProt P11229); test: Cholinergic receptor muscarinic 1 (CHRM1) small molecule agonists, cell-based qHTS assay (AID 1963589); further: nearly all actives have a fitted effect of over 35% in size; further: potency means the concentration at half of the fitted maximal effect
How it was run: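 Each compound was tested at 15 concentrations across three independent runs on dye-loaded CHO cells stably expressing human CHRM1, reading intracellular calcium fluorescence kinetically at 1 sec intervals.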

[15] = cAMP Responsive Elements (CRE) small molecule agonists, cell-based qHTS assay (AID 1963590)
How it was run: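 Cell line: CRE-bla HEK 293T; medium DMEM/10% dialyzed FBS/0.1 mM NEAA/1 mM pyruvate/25 mM HEPES; 3 h compound exposure; beta-lactamase FRET readout after 2 h substrate loading at RT.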

[16] = cAMP Responsive Elements (CRE) small molecule antagonists, cell-based qHTS assay (AID 1963591; active means well fitted inhibition curve with a large enough effect in the signal ratio in the repeat runs, not every such curve was filed as active; the % refers to the signal ratio)
How it was run: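 Inhibition of NKH477-driven (0.25 uM final) CRE-beta-lactamase signal in HEK293T cells, 3 h compound exposure at 37 °C, detected by FRET substrate fluorescence.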

[17] = target: Beta-2 adrenergic receptor (Homo sapiens) (UniProt P07550); test: Adrenergic beta2 receptor (ADRB2) small molecule antagonists, cell-based qHTS assay (AID 1963592); further: series mostly up to about 92 µM; nearly all actives have a fitted effect of over 50% in size
Beta-2 adrenergic receptor (Homo sapiens), sequence (P07550 whole entry, looked up): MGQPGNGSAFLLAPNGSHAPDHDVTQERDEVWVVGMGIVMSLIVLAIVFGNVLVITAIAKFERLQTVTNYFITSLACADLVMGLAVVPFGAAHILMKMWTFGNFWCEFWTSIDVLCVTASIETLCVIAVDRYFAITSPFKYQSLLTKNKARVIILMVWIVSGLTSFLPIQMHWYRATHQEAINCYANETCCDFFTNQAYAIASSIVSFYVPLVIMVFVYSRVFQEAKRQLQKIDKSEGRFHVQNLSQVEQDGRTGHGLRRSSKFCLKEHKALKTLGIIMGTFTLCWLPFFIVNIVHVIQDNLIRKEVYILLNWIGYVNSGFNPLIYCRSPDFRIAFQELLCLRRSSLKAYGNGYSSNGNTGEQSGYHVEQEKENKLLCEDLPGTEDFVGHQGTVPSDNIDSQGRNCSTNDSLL
How it was run: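 Cells (CHO, stable ADRB2 overexpression) incubated 18-20hr at 37C; compounds added from DMSO; agonist mix (1nM isoproterenol, 100uM IBMX, 25uM Ro-20-1724) added; 0.5hr RT; d2-cAMP and anti-cAMP-cryptate added; 1hr RT; 665/615 nm read.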

[18] = target: D(2) dopamine receptor (Homo sapiens) (UniProt P14416); test: Dopamine D2 receptor (DRD2) small molecule agonists, cell-based qHTS assay (AID 1963594); further: nearly all actives have a fitted effect of over 35% in size
D(2) dopamine receptor (Homo sapiens), sequence (P14416 whole entry, looked up): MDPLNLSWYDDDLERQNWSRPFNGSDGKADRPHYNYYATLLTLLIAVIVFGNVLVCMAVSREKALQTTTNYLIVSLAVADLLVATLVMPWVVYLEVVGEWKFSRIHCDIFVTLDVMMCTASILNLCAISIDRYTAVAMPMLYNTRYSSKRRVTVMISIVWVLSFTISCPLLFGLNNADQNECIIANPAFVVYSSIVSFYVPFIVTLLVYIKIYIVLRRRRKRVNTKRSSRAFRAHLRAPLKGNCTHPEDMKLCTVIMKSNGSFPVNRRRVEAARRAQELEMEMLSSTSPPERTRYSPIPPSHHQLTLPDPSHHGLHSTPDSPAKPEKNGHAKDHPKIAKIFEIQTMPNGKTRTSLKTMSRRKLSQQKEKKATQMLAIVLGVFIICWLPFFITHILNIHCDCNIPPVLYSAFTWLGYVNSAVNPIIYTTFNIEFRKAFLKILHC
How it was run: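 cAMP accumulation in DRD2-HEK293 cells measured by HTRF after 1 h detection; compounds added 10 min before NKH477 (200nM […]) forskolin-analogue stimulation, 30 min at room temperature, with Ro20-1724 present at 0.1 mM final.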

[19] = target: D(2) dopamine receptor (Homo sapiens) (UniProt P14416); test: Dopamine D2 receptor (DRD2) small molecule antagonists, cell-based qHTS assay (AID 1963595; active means well fitted inhibition curve with a large enough effect in the signal ratio in the repeat runs, with a control signal flat; the % refers to the signal ratio)
How it was run: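 Antagonism was scored as restored cAMP in HEK293-DRD2 cells. These cells were stimulated with 200 nM NKH477 and 12 nM quinpirole for 30 min at room temperature, in the presence of 0.1 mM Ro20-1724.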

[20] = target: Beta-2 adrenergic receptor (Homo sapiens) (UniProt P07550); test: Adrenergic beta2 receptor (ADRB2) small molecule agonists, cell-based qHTS assay (AID 1963593);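 further: CHO cells stably overexpressing human ADRB2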
How it was run: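 CHO cells stably over-expressing ADRB2 were plated overnight at 37C, then dosed with compounds plus a stimulation mix containing 100uM IBMX and 25uM Ro-20-1724 for 0.5hr at room temperature. cAMP was measured by HTRF competition, 1hr.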

Compound	Potency [1]	Potency [2]	Potency [3]	Potency [4]	Potency [5]	Potency [6]	Potency [7]	Potency [8]	Potency [9]	Potency [10]	Potency [11]	Potency [12]	Potency [13]	Potency [14]	Potency [15]	Potency [16]	Potency [17]	Potency [18]	Potency [19]	Potency [20]
NC(CSCC(=O)O)C(=O)O (centres undefined)	inactive	inactive	inactive	inactive	inactive	inactive	inactive	inactive	inactive	inactive	inactive	inactive	inactive	inactive	inactive	inactive	inactive	inactive	inactive	
CCCOc1ccc2c(c1)CC[C@@H]1[C@@H]2CC[C@]2(C)C(OC)CC[C@@H]12 (some centres undefined)	inactive	inactive	inactive	inactive	inactive	inactive	inactive	inactive	inactive	inactive	inactive	inactive	inactive	inactive	inactive	inactive	inactive	inactive		inactive
Cc1cc(C2CCCCC2)n(O)c(=O)c1	13.3 µM (active)	inactive	inactive	inactive	inactive	inactive			inactive						inactive		inactive	inactive		inactive
Nc1ccc(F)cc1F	inactive	inactive	inactive	inactive	inactive		inactive		inactive	inactive	inactive	inactive	inactive		inactive	inactive	inactive		inactive	inactive
CCO[Si](CC(C)C)(OCC)OCC	inactive	inactive	inactive	inactive	inactive		inactive	inactive	inactive		inactive	inactive	inactive	inactive		inactive	inactive	inactive	inactive	
CC(=O)Oc1ccc(C2(c3ccc(OC(C)=O)cc3)Oc3ccccc3NC2=O)cc1	inactive	inactive	inactive	inactive	inactive	inactive				4.46 µM (active)		inactive		inactive	inactive		inactive	inactive		
Nc1ccc(-c2ccc(F)cc2)cc1	inactive	inactive	inactive	inactive	inactive		inactive	inactive	inactive	inactive		inactive	inactive	inactive	inactive		inactive	inactive	inactive	
COc1nccnc1CC(C)C	inactive	inactive	inactive	inactive	inactive		inactive	inactive	inactive	inactive	inactive	inactive	inactive	inactive	inactive	inactive	inactive	inactive	inactive	
CCCCC(CC)COP(=O)(O)O (centres undefined)	inactive	inactive	inactive	inactive	inactive		inactive	inactive	inactive		inactive	inactive	inactive	inactive	inactive	inactive	inactive	inactive	inactive	
CCN(CC)CCNC(=O)COc1ccc(OC)cc1	inactive	inactive	inactive	inactive	inactive	inactive	inactive	inactive	inactive	inactive	inactive	inactive	inactive	inactive	inactive	inactive	inactive	inactive		inactive
O=[N+]([O-])c1cc[n+]([O-])cc1	inactive	61.1 µM (active)	inactive	inactive	inactive	inactive	inactive	inactive	inactive	inactive	inactive	inactive	inactive	inactive	inactive	inactive	inactive	inactive	inactive	inactive
Cc1c(NC(=O)c2cccnc2)c(=O)n(-c2ccccc2)n1C	inactive	inactive	inactive	inactive	inactive	inactive	inactive	inactive	inactive	inactive	inactive	inactive	inactive	inactive	inactive	inactive	inactive	inactive	inactive	inactive
CC(=O)/C=C/C=C1/C2CCC(C2)C1(C)C (centres undefined)	inactive	inactive	inactive	inactive	inactive	inactive	inactive	inactive	inactive	inactive	inactive	inactive	inactive	inactive	inactive	inactive	inactive	inactive	inactive	inactive
CC(C)c1cccc(C(C)C)c1N1C(=O)c2ccc(O)cc2C1=O	inactive	inactive	inactive	inactive	inactive						inactive	43.6 µM (active)	37.5 µM (active)				inactive	inactive	inactive	inactive
CS(=O)(=O)CCNCc1ccc(-c2ccc3ncnc(Nc4ccc(OCc5cccc(F)c5)c(Cl)c4)c3c2)o1	29.8 µM (active)	inactive	inactive	inactive	inactive		inactive	inactive	inactive		inactive	inactive	inactive	0.012 µM (active)				inactive	inactive	

From PubChem BioAssay (Tox21)
